Test results: PubChem BioAssay
Calls of active or inactive are those of the source.

Tests used:
[1] = test system: Human papillomavirus type 1a protein E7 (residues 44-93); test: small molecules binding HPV E7 44-93 – biochemical, small-molecule microarray, residues 44-93, 635 nm fluorescence, primary screen (AID 1108); conditions: fluorescence 635 nm, higher = more signal;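 note: E7 fragment applied at 1 µg/mL in TBST for 1 h at 4 C; score combines spot fluorescence with its signal to noise ratio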
[2] = hepatitis C replication reporter changes, two-sided – Huh7 cells, luciferase reporter, HCV replication inhibitor project, primary screen (AID 1109); conditions: Huh7 HCV replicon luciferase reporter, 48 h; higher = more signal;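 note: huh7 hepatoma cells harbouring a luciferase neomycin HCV replicon reporter; luciferase luminescence as measure of HCV replicon replication; test concentration not given here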
[3] = target: Left-right determination factor 2 (Homo sapiens) (UniProt O00292); test: small molecules binding LEFTY2 protein – biochemical, small-molecule microarray, 635 nm fluorescence scan, primary screen (AID 1110); conditions: higher = more signal
Chain of Left-right determination factor 2 (Homo sapiens) (O00292 whole entry, looked up): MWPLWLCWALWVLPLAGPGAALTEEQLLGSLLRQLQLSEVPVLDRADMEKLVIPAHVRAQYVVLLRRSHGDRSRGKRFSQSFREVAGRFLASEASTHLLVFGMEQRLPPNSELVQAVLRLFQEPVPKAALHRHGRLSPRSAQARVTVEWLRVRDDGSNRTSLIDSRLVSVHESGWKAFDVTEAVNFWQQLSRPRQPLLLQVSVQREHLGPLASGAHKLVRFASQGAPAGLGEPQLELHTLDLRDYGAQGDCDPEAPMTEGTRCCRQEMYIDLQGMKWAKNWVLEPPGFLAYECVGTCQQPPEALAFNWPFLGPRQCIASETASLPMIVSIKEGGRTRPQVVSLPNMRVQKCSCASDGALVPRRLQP

[4] = target: Calmodulin-1 (Homo sapiens) (UniProt P0DP23); test: small molecules binding calmodulin-1 with EGTA – biochemical, small-molecule microarray, Cy5-labelled CALM1, profiling panel (AID 1111); conditions: Cy5-CALM1 binding fluorescence, higher = more signal;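 note: labelled calmodulin applied in Tris saline Tween buffer holding calcium plus EGTA and DTT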
[5] = target: Calmodulin-1 (Homo sapiens) (UniProt P0DP23); test: small molecules binding Ca-loaded calmodulin-1 – biochemical, small-molecule microarray, Cy5-labelled CALM1, plus calcium, artefact control for SMM control-protein annotation, profiling panel (AID 1112); conditions: Cy5-CALM1 binding fluorescence, higher = more signal;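 note: score merges spot fluorescence with signal to noise from triplicate slides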
[6] = probe aWnt5a binding to arrayed compounds – biochemical, biotinylated probe, 635/667 nm fluorescence, primary screen (AID 1113); conditions: small-molecule microarray, higher = more signal;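 note: score merges 667 nm fluorescence intensity with signal-to-noise per printed feature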
[7] = probe aShh binding to arrayed compounds – biochemical, biotinylated probe, 635/667 nm fluorescence, primary screen (AID 1114); conditions: small-molecule microarray, higher = more signal;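 note: probe is biotin-labelled aShh protein from a stem cell growth factor screen; measures binding of labelled protein to compounds printed on the slide; score merges feature fluorescence at 667 nm with signal-to-noise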
[8] = probe aNog binding to arrayed compounds – biochemical, biotinylated probe, 635/667 nm fluorescence, primary screen (AID 1115); conditions: small-molecule microarray, higher = more signal;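 note: probe is biotinylated aNog protein used at 0.15 µg/mL for 1 h at 4 C; z-score combines 667 nm fluorescence of each spot with its signal to noise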
[9] = target: Torsin-1A-interacting protein 1 (Homo sapiens) (UniProt Q5JTV8); test: compound microarray binding of lysate hLAP1 – cell lysate, small-molecule microarray, COS7 lysate, 635/667 nm fluorescence, primary screen (AID 1116); conditions: 635 nm fluorescence, higher = more signal
Chain of Torsin-1A-interacting protein 1 (Homo sapiens) (Q5JTV8 whole entry, looked up): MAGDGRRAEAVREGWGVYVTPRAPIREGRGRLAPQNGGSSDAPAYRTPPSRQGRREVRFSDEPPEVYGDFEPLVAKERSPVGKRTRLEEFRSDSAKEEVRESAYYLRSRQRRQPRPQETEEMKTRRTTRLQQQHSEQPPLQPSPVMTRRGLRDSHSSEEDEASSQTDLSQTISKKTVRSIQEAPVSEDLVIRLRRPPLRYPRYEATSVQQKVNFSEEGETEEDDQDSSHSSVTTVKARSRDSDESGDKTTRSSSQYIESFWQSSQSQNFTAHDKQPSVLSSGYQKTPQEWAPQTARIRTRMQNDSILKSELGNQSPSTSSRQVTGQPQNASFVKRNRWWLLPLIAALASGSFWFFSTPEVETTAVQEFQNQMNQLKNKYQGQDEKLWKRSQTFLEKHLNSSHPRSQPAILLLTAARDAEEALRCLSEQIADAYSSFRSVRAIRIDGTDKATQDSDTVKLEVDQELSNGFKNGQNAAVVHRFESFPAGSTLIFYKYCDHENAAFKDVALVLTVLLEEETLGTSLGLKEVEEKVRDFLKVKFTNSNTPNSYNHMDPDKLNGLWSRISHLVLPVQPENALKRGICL

[10] = target: Alpha-bungarotoxin (Bungarus multicinctus) (UniProt P60615); test: compounds binding labelled alpha-BTX control protein – biochemical, small-molecule microarray, Alexa647 label, 635/667 nm fluorescence, artefact control for SMM control protein annotation, profiling panel (AID 1117); conditions: alpha-BTX-A647 binding fluorescence, higher = more signal
Chain of Alpha-bungarotoxin (Bungarus multicinctus) (P60615 whole entry, looked up): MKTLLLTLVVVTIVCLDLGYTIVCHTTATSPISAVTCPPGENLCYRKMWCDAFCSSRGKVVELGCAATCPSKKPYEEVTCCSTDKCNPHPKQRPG

Albumin (Bos taurus) = Albumin (Bos taurus) (UniProt P02769); test: compounds binding labelled BSA control protein – biochemical, small-molecule microarray, Alexa647 label, 635/667 nm fluorescence, artefact control for SMM control protein annotation, profiling panel (AID 1118); conditions: BSA-A647 binding, fluorescence 635 nm, higher = more signal;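 note: score merges 667 nm emission intensity and signal-to-noise per printed compound spot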
Chain of Albumin (Bos taurus) (P02769 whole entry, looked up): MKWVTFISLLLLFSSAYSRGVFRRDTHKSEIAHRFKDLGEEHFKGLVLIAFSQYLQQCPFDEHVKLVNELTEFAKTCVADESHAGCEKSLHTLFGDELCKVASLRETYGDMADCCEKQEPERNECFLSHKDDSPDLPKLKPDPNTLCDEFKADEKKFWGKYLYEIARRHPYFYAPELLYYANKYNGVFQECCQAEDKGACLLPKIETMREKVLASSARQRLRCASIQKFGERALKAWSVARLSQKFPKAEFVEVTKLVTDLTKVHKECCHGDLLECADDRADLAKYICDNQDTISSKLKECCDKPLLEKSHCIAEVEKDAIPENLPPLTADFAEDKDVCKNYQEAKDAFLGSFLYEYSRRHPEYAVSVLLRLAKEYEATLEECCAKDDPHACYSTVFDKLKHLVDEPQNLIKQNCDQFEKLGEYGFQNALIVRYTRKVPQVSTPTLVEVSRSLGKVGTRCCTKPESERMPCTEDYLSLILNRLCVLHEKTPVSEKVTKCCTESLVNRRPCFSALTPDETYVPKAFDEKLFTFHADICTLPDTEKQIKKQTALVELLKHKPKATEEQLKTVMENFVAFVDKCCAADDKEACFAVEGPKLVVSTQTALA

[11] = probe aXIP binding to arrayed compounds – biochemical, NeuroSMM set, 635/667 nm fluorescence, primary screen (AID 1119); conditions: small-molecule microarray, higher = more signal, called active from +8 up or from −8 down;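 note: probe is the protein aXip251-270 applied at 1 µg/mL to compound-printed slides; binding of probe to printed compounds measured as 667 nm fluorescence plus signal to noise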
[12] = probe aNOTCH3 binding on compound microarray – biochemical, small-molecule microarray, 635/667 nm fluorescence, primary screen (AID 1120); conditions: higher = more signal;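 note: probe is a biotin-tagged antibody raised against NOTCH3 rather than NOTCH3 protein; score merges spot fluorescence near 667 nm with spot signal to noise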
[13] = probe aNOTCH2 binding on compound microarray – biochemical, small-molecule microarray, 635/667 nm fluorescence, primary screen (AID 1121); conditions: higher = more signal;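 note: score merges feature fluorescence read at 667 nm with its signal to noise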
[14] = target: Carbonic anhydrase 2 (Homo sapiens) (UniProt P00918); test: compounds binding carbonic anhydrase 2 – biochemical, small-molecule microarray, Alexa647-labelled CAII, profiling panel (AID 1122); conditions: CAII-A647 binding fluorescence, higher = more signal
[15] = COS7 lysate on small-molecule microarray, probe aHis, 635 nm (AID 1123); conditions: COS7 cell lysate, fluorescence, higher = more signal;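 note: z-score combines 667nm fluorescence intensity with signal-to-noise per printed compound spot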
[16] = probe aLAP1 signal on lysate-treated microarray – cell lysate, small-molecule microarray, COS7 lysate, primary screen (AID 1124); conditions: probe aLAP1, fluorescence, higher = more signal;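 note: lysate comes from COS7 cells expressing LAP1 and is applied at 0.3 µg/mL; score merges spot fluorescence near 667 nm with signal-to-noise over triplicate slides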
Sam68 (KHDRBS1) = test: compounds binding KHDRBS1 protein – biochemical, small-molecule microarray, 635 nm fluorescence, primary screen (AID 1125); conditions: higher = more signal;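 note: score merges 667 nm channel intensity with signal to noise over triplicate slides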
[17] = test system: Chordin-like protein 2 (CHRDL2); test: compounds binding chordin-like 2 – biochemical, small-molecule microarray, 635 nm fluorescence, primary screen (AID 1126); conditions: fluorescence 635 nm, higher = more signal;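 note: printed compound slides probed with Chrdl2 protein at 4 µg/mL for 1 h at 4 C; score merges 667 nm emission intensity with signal to noise over three replicate slides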
[18] = target: Concanavalin-A (Canavalia ensiformis) (UniProt P02866); test: compounds binding concanavalin A lectin – biochemical, small-molecule microarray, Alexa647 label, 635 nm, artefact control for SMM control protein annotation, primary screen (AID 1127); conditions: ConA-A647 binding fluorescence, higher = more signal;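 note: z combines 667 nm emission intensity with signal-to-noise across three replicate slides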
Chain of Concanavalin-A (Canavalia ensiformis) (P02866 whole entry, looked up): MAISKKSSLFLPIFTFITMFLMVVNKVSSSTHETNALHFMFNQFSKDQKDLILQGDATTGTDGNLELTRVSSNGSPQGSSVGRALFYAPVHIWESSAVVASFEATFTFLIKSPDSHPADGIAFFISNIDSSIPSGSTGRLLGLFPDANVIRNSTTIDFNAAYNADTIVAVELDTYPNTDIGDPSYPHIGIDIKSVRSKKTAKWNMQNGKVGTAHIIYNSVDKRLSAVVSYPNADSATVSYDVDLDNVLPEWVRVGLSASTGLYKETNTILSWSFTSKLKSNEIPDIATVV

| SMILES | composite z-score [1] | z-score [2] | composite z-score [3] | composite z-score [4] | composite z-score [5] | composite z-score [6] | composite z-score [7] | composite z-score [8] | composite z-score [9] | composite z-score [10] | composite z-score (Albumin (Bos taurus)) | composite Z-score [11] | composite z-score [12] | composite z-score [13] | composite z-score [14] | composite z-score [15] | composite z-score [16] | composite z-score (Sam68 (KHDRBS1)) | composite z-score [17] | composite z-score [18] |
| --- | --- | --- | --- | --- | --- | --- | --- | --- | --- | --- | --- | --- | --- | --- | --- | --- | --- | --- | --- | --- |
| C=CCN1C(=O)[C@]2(O[C@H](CCn3cc([C@H](O)c4ccccc4)nn3)[C@@H]([Si](C)(C)c3ccc(OC)cc3)[C@@H]2C)c2cc(N3C(=O)c4cccc5cccc3c45)ccc21 | 0.87 | -4.4 | -0.744 | 0.313 | -0.58 | -0.156 | -0.0769 | -0.0809 | 0.404 | 1.39 | 0.626 | 0.783 (inactive) | -0.141 | -0.126 | 0.522 | 0.515 | 0.389 | 0.598 | -0.693 | 0.471 |
| COCC(=C=CC[C@@H](O)c1cccc(OCCO)c1)C[C@@H](O)COCc1ccccc1 | 0.276 | -0.81 | -0.0586 | 1.8 | 1.35 | 0.284 | 0.0633 | -0.215 | 3.66 | 0.116 | 0.809 | -1.85 (inactive) | 0.381 | 0.121 | 0.552 | 3.68 | 0.684 | 0.92 | -0.69 | 0.132 |
| CC(=O)c1ccc(C(O)C2C=CC3C(=O)NC(=O)C3N2Nc2ccc(Cl)cc2Cl)cc1 (stereo not given) | 0.18 | -0.38 | -0.16 | 0.594 | 0.468 | -0.0161 | 0.522 | 1.25 | 0.0338 | 0.186 | 0.843 | 0.0186 (inactive) | -0.0151 | -0.0097 | 0.759 | 2.15 | -0.227 | -0.0077 | 0.0823 | -0.185 |
| COCCOC(=O)N1C(=O)[C@@]2(c3ccccc31)[C@H](C(N)=O)[C@H]1C(=O)O[C@H](c3ccccc3)[C@H](c3ccccc3)N1[C@@H]2c1ccc(OCCO)cc1 | 1.45 | -1.09 | 0.234 | 0.68 | -0.183 | -0.063 | 0.0723 | -0.0161 | 0.905 | 1.37 | 0.787 | 1.32 (inactive) | -0.0055 | -0.123 | 0.508 | 1.74 | 0.103 | 1.31 | 0.33 | 1.15 |
| CC(C)C[C@@H]1NC(=O)[C@@]23C(=O)N[C@@H](Cc4ccccc4)C2[C@H](C)[C@@]2(C)O[C@H]2C3/C=C/C/C=C\CNC(=O)[C@@H](CC(C)C)NC1=O (stereo not given in full) | 0.741 | 0.052 | 0.567 | -0.475 | -0.674 | -0.101 | -0.238 | -0.35 | 0.403 | 0.322 | 0.757 | 0.183 (inactive) | -0.0311 | -0.167 | 0.599 | 0.925 | 0.285 | 1.3 | 0.732 | -1.14 |
